The results in this text go back to ChEMBL document CHEMBL3988442, “University of Dundee, Small-Polar-MMV Screening Library” (2021).

Holding throughout (parameters): scale not given: direction of the effect not stated beside the values
The target of assay [1] is Protein translocase subunit SecA (Escherichia coli (strain K12)) (UniProt P10408). Kind of assay: Assay to Identify E. coli SecA ATPase Inhibitors. Format: functional. The conditions noted are these: 30 µM.
Assay [2] addresses T1, Ubiquitin-activating enzyme e1, putative (Leishmania donovani (strain BPK282A1)) (UniProt E9BSI1).
T1 sequence (whole entry): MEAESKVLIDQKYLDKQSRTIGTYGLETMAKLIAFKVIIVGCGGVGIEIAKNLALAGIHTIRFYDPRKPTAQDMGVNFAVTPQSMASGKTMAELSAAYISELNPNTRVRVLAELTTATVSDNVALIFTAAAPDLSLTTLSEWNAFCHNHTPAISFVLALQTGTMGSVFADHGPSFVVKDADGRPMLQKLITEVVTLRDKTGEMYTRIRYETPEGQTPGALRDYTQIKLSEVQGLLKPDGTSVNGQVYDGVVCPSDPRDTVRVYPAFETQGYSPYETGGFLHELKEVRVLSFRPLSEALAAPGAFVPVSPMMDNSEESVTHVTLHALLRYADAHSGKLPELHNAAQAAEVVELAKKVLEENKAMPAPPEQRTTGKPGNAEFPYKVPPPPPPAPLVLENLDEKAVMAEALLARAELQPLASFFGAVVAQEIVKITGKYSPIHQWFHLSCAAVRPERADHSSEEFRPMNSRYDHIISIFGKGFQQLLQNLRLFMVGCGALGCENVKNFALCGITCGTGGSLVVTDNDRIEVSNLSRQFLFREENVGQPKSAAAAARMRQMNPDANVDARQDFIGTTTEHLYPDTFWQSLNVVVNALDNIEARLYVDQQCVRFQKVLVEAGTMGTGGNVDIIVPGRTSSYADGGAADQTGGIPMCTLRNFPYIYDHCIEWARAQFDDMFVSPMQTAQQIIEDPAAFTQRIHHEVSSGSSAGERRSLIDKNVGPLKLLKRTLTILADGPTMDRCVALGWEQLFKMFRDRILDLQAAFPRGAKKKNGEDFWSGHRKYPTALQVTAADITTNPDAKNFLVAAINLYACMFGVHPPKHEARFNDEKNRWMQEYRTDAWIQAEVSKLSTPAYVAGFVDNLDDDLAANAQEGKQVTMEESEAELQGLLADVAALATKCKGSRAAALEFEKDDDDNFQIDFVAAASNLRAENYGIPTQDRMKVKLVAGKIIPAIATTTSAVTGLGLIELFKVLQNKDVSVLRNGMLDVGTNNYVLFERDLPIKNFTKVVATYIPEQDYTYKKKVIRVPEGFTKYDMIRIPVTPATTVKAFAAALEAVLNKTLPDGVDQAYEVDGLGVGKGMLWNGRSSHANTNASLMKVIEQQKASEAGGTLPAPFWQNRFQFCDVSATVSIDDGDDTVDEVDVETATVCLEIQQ
Kind of assay: Leishmania donovani Ubiquitin Activating Enzyme (LdE1). Format: functional. The conditions noted are these: 30 µM.

The target of assay [3] is AMP-activated protein kinase, AMPK (Homo sapiens) (UniProt P54646+O43741+P54619+Q9UGJ0+Q9Y478+Q13131+Q9UGI9). In words: AMP-dependent Kinase enzyme assay. An in vitro enzyme assay that detects ADP turnover that is directly proportional to AMPK activity. This uses naive AMPK that is activated during the assay with MK-8722. Format: functional. The conditions noted are these: 30 µM.

Assay [4] deals with Sialic acid-binding Ig-like lectin 9 (Homo sapiens) (UniProt Q9Y336). Kind of assay: Hs-Siglec9 ALPHAscreen SOP 20170721. The following applies: 10 µM.
A further assay deals with Trypanosoma cruzi. In words: Trypanosoma cruzi phosphomannomutase and mannose-1-phosphate guanylyltransferase assay. The format is functional. The following applies: 10 µM.
The target of assay [5] is T2, Arginase-2, mitochondrial (Homo sapiens) (UniProt P78540).
T2 sequence (whole entry): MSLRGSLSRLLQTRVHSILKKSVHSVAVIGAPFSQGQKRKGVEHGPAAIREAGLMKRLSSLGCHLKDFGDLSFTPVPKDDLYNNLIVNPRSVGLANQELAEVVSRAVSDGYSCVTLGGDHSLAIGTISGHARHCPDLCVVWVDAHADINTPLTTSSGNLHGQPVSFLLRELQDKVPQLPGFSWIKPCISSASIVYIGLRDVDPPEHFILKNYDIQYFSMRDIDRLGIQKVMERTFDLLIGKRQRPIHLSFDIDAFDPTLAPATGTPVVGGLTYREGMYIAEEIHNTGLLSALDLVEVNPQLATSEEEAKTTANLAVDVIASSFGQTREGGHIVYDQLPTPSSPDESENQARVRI
In words: in vitro enzyme assay to detect the production of urea directly proportional to the activity of Arginase II. Further: in the data most compounds retested in dose-response had high values. Format: functional. The conditions noted are these: 33.3 µM.

The target in assay [6] is T3, Proteasome subunit beta (Trypanosoma cruzi) (UniProt O96673).
T3 sequence (whole entry): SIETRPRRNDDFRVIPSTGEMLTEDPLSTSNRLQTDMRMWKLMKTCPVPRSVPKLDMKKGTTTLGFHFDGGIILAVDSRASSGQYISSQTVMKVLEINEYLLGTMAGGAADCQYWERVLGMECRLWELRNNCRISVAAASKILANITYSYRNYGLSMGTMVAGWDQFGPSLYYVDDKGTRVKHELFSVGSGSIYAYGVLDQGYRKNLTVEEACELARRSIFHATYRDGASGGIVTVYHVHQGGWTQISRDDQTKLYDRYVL
In words: Trypanosoma cruzi proteasome chymotrypsin-like activity (TcProtChymo) assay. Further: in the data most compounds retested in dose-response had high values. Format: functional. The following applies: 9.37 µM.

For a further assay, the species on record is Homo sapiens. Kind of assay: To identify inhibition of the IFN signalling (Jak-Stat) pathway via expression of an eGFP reporter gene under the control of an IFN-stimulated response element (ISRE) containing MxA promoter. The format is functional. The following applies: 30 µM. (In general: In a reporter assay the amount or activity of a reporter protein is the signal.)

In assay [7] the target is T4, Tyrosyl-tRNA synthetase, putative (Trypanosoma cruzi (strain CL Brener)) (UniProt Q4DSP6).
T4 sequence (whole entry): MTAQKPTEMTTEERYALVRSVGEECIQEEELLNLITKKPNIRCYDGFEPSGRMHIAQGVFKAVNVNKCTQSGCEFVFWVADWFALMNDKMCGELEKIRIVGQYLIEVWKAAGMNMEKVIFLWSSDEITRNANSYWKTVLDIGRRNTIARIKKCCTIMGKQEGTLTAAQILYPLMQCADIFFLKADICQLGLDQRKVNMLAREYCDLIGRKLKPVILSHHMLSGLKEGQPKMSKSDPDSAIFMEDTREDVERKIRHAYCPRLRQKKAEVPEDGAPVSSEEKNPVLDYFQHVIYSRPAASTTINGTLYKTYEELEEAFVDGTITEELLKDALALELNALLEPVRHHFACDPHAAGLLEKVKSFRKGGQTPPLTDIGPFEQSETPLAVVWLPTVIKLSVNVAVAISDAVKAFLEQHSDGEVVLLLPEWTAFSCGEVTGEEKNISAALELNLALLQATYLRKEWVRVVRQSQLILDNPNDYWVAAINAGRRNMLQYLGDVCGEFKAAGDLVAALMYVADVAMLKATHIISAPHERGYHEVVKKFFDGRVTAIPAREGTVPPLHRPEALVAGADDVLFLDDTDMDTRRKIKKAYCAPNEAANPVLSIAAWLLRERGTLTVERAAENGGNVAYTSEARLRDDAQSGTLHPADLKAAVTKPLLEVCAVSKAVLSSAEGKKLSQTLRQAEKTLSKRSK
Kind of assay: Trypanosoma cruzi tyrosyl tRNA synthetase (TcYRS) _High Tyrosine SOP. Further: in the data most compounds retested in dose-response had high values. Format: functional. The following applies: 30 µM.

Assay [8] deals with T4, Tyrosyl-tRNA synthetase, putative (Trypanosoma cruzi (strain CL Brener)). In words: Trypanosoma cruzi tyrosyl tRNA synthetase (TcYRS) SOP. The format is functional. The following applies: 30 µM.
For assay [9], the target named is Chromo domain-containing protein 1 (Saccharomyces cerevisiae (strain ATCC 204508 / S288c) (Baker's yeast)) (UniProt P32657). In words: ScCHD-1 Enzyme Inhibition Assay. Further: in the data most compounds retested in dose-response had high values. The following applies: 30 µM. Format: functional.

Each structure is given as a SMILES string. For some of these results: Results with a measured potency or affinity are listed apart.

Sequence of Protein translocase subunit SecA (Escherichia coli (strain K12)) (P10408 whole entry): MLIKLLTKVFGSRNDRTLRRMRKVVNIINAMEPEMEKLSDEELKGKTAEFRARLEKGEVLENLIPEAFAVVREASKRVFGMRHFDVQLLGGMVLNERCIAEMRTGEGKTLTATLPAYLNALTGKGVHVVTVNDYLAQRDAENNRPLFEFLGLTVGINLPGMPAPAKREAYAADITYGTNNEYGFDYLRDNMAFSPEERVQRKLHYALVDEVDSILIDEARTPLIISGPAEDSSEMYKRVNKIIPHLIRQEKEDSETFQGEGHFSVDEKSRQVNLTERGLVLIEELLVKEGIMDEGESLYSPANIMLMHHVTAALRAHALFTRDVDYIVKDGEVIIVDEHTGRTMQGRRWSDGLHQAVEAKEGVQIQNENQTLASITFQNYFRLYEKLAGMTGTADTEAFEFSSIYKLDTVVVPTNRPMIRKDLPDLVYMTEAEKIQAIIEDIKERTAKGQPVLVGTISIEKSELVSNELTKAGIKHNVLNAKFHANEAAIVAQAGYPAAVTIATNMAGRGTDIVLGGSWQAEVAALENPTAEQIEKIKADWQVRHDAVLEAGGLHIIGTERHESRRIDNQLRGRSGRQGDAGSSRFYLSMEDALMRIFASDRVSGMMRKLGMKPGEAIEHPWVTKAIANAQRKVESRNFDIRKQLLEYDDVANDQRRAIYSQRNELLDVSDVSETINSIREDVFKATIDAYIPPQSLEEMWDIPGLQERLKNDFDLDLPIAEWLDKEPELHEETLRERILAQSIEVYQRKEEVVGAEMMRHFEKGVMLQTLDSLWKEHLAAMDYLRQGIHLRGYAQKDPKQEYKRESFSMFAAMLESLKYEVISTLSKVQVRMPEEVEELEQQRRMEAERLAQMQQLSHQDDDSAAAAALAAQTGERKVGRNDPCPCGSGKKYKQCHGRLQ
Sequence of Chromo domain-containing protein 1 (Saccharomyces cerevisiae (strain ATCC 204508 / S288c) (Baker's yeast)) (P32657 whole entry, the tested form may be a part): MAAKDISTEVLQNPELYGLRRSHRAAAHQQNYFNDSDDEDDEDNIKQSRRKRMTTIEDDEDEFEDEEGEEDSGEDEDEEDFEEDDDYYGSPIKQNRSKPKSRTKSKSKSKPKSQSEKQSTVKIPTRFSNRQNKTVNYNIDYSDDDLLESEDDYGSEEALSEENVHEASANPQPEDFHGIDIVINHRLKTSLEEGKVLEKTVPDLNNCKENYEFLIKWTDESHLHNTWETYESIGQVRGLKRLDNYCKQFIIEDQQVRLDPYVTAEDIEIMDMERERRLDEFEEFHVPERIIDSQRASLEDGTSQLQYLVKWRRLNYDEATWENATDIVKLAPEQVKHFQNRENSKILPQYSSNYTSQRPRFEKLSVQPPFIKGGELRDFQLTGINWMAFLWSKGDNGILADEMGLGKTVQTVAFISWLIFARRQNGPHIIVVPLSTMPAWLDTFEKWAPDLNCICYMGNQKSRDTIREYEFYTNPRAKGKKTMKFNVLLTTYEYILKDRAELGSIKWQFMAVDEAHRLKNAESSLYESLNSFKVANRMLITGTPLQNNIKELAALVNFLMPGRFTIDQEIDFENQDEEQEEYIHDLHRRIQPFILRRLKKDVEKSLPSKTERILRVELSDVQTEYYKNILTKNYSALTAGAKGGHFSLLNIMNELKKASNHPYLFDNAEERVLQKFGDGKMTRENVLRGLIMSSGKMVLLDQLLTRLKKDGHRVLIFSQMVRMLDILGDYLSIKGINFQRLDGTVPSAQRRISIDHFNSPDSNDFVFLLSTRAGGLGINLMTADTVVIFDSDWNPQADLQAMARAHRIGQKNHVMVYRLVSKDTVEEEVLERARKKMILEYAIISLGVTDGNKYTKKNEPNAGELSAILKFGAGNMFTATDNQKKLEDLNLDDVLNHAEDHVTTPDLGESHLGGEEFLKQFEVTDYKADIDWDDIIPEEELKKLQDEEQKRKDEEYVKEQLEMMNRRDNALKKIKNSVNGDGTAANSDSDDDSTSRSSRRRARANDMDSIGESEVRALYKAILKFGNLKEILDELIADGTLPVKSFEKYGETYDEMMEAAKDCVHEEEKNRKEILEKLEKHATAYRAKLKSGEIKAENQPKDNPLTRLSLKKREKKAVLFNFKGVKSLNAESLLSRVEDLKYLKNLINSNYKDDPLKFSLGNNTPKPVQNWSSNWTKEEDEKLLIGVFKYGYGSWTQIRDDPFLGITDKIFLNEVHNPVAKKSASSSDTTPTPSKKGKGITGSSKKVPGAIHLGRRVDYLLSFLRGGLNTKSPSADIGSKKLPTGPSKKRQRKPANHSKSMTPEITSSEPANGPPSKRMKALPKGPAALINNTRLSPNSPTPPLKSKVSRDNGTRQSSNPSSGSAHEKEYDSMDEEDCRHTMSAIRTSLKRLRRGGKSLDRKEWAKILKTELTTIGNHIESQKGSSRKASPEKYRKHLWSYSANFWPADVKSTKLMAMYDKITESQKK
Sequence of Sialic acid-binding Ig-like lectin 9 (Homo sapiens) (Q9Y336 whole entry): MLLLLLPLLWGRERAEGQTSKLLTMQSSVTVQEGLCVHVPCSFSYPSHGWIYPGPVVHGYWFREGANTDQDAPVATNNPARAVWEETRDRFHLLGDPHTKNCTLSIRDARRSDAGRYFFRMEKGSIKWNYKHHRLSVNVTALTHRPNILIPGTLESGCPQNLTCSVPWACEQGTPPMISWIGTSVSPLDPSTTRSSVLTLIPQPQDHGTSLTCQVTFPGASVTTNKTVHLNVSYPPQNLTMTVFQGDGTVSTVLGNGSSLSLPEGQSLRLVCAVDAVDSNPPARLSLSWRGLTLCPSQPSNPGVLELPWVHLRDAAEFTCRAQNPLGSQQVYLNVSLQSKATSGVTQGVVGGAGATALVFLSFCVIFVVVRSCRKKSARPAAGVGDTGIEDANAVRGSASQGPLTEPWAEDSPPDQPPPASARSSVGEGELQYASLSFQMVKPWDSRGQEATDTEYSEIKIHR

Take `Cc1cc(C(=O)NC2CCCN(c3ccccc3)C2=O)on1` (stereo unspecified): the Percent Effect is -6.07% in assay [1]; 5.33% in assay [2]; -2.45% in assay [3]; -2.4% in [4]; -0.0974% in the assay with Trypanosoma cruzi; -1.56% in assay [5]. Also, the Percent Effect in assay [6] is 8.37%; in the assay filed under Homo sapiens, 5.07%; in assay [7], 1.64%; in [8], 13.6%; in assay [9], -2.89%.

As to `Cc1nn(CC(C)C)c(N(C)C)c1CNCc1cccnc1N(C)C`, the Percent Effect in assay [1] is -4.49%; in assay [2], 5.41%; in assay [3], -8.59%; in assay [4], 3.17%; in the assay on Trypanosoma cruzi it was -9.34%; in assay [5], -6.41%. Also, the Percent Effect in [6] was 7.75%; in the assay filed under Homo sapiens, 6.14%; in [7] it was 1.48%; in [8], 3.7%; in assay [9] it was -5.66%.

Consider `CN(C)C(=O)N1CCN(Cc2ccccc2)[C@@H]2CS(=O)(=O)C[C@@H]21`, for which the Percent Effect was -0.429% in [1]; 2.7% in assay [2]; -4.73% in [3]; 3.84% in assay [4]; 4.25% in the assay with Trypanosoma cruzi; -1.43% in assay [5]. The Percent Effect is 10.9% in assay [6]; 4.04% in the assay filed under Homo sapiens; 7.94% in assay [7]; 17.1% in assay [8]; -3.7% in assay [9].

As to `Cc1nnc(Nc2cccc(C3CCN(CCO)CC3)n2)s1`, the Percent Effect was -1.13% in assay [1]; 13.3% in assay [2]; 4.79% in [3]; -2.96% in [4]; 1.38% in the assay with Trypanosoma cruzi; 1.63% in assay [5]. Further, the Percent Effect in [6] was 4.85%; in the assay listed under Homo sapiens, 11.5%; in assay [7] it was 6.38%; in assay [8] it was 14.1%; in [9], -3.37%.

`Cc1cnn(CCC(=O)N2CCCC(c3cc(C(N)=O)[nH]n3)C2)c1` (stereo unspecified): the Percent Effect is -1.91% in assay [1]; 5.41% in assay [2]; -10.4% in assay [3]; 10.5% in assay [4]; 1.79% with Trypanosoma cruzi; -2.4% in [5]. Besides, the Percent Effect was -0.901% in assay [6]; 4.5% in the assay filed under Homo sapiens; 1.48% in assay [7]; 11.1% in assay [8]; -7.36% in [9].

With `Cn1cnnc1C1CCCN(C(=O)c2n[nH]c3ccccc23)C1` (stereo unspecified), the Percent Effect in assay [1] is -3.18%; in [2] it was 18.2%; in assay [3] it was -8.06%; in assay [4], -14.8%; in the assay on Trypanosoma cruzi, 5.19%; in [5], -3.16%. The Percent Effect was 13.8% in assay [6]; -1.86% in the assay listed under Homo sapiens; 8.57% in assay [7]; 32.9% in assay [8]; -21.5% in assay [9].

Take `CCn1ccnc1-c1nc2cc(S(=O)(=O)N3CCCC3)ccc2n1C`: the Percent Effect in [1] is -6.04%; in assay [2], 0%; in assay [3], 3.54%; in assay [4], 25.2%; in the assay on Trypanosoma cruzi, 4.31%; in assay [5], 6.36%. Also, the Percent Effect in assay [6] stood at 4.97%; in the assay filed under Homo sapiens, 2.47%; in assay [7] it was 3.23%; in assay [8] it was 10%; in assay [9], 100%.

In the case of `O=C(NC1CCN(c2snc3ccccc23)CC1)C1CCC1`, the Percent Effect in assay [1] is -4.68%; in assay [2] it was 16.5%; in assay [3], -3.67%; in assay [4], 3.44%; with Trypanosoma cruzi, -1.74%; in assay [5] it was -1.07%. The Percent Effect in [6] is 9.43%; in the assay listed under Homo sapiens, 21.9%; in [7], 4.17%; in assay [8], 20.2%; in assay [9], -33%.

With `O=C(NC[C@]12COC[C@H]1CN(C1CCOCC1)C2)c1ccco1`, the Percent Effect in [1] was -5.25%; in assay [2] it was 10.7%; in assay [3], 4.78%; in assay [4], -6.09%; in the assay with Trypanosoma cruzi it was -2.17%; in assay [5] it was 8.16%. Moreover, the Percent Effect came out at 12.8% in assay [6]; 5.24% in the assay filed under Homo sapiens; 9.57% in assay [7]; 8.97% in assay [8]; 0.371% in assay [9].

As to `CCN1CCN(C2CCN(Cc3nc4ccccc4o3)CC2)C1=O`, the Percent Effect in assay [1] was -1.89%; in [2] it was 10.4%; in [3] it was 0.349%; in assay [4], -1.67%; with Trypanosoma cruzi it was 1.67%; in assay [5], -2.74%. Moreover, the Percent Effect in [6] was 14.2%; in the assay listed under Homo sapiens it was -19%; in assay [7] it was 7.62%; in assay [8] it was 21.2%; in [9], -20.3%.

With `O=C(c1cncc(N2CCC3(CCNCC3)CC2)n1)N1CCCC1`, the Percent Effect in assay [1] is -4.3%; in [2] it was 18.7%; in [3] it was 1.16%; in assay [4], 15.6%; in the assay on Trypanosoma cruzi, 5.94%; in [5] it was 33.9%. Further, the Percent Effect is 23.7% in assay [6]; 12.9% in the assay listed under Homo sapiens; 7.1% in [7]; 21% in assay [8]; -13.4% in assay [9].
